The supplement of paper PMC6992640
± gives the standard deviation of the averaged measurements.

Key:
Assay in all cases: cell viability (% of vehicle); higher = less cytotoxic
Conditions in all cases: 10 µM; 72 h
[1] = test system: HCI01 (cells of a triple-negative basal-like breast cancer xenograft)
[2] = test system: HCI03 (cells of an ER-positive luminal breast cancer xenograft)
[3] = test system: HCI09 (cells of a triple-negative luminal androgen receptor type breast cancer xenograft)
[4] = test system: HCI11 (cells of an ER-positive luminal breast cancer xenograft)
[5] = test system: HCI13 (cells of an ER-positive luminal breast cancer xenograft)
[6] = test system: HCI16 (cells of a triple-negative basal-like breast cancer xenograft)
[7] = test system: UCD52 (cells of a triple-negative basal-like breast cancer xenograft)
[8] = test system: WHIM2 (cells of a triple-negative basal-like breast cancer xenograft)
[9] = test system: WHIM30 (cells of a triple-negative basal-like breast cancer xenograft)
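Also: PDX cells carrying CMV promoter-driven luciferase, viability read as total photon flux per second by IVIS imaging following D-luciferin, vehicle control 0.1% DMSO.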

SMILES | cell viability [1] | cell viability [2] | cell viability [3] | cell viability [4] | cell viability [5] | cell viability [6] | cell viability [7] | cell viability [8] | cell viability [9]
CCC1=CC2CN(C1)Cc1c([nH]c3ccccc13)C(C(=O)OC)(c1cc3c(cc1OC)N(C)C1C(O)(C(=O)OC)C(OC(C)=O)C4(CC)C=CCN5CCC31C54)C2 (configuration not stated) [Vinorelbine] | 100 ± 15 | 105 | 70.5 ± 25 | 78.5 | 46 ± 4.7 | 167 | 57.5 ± 23 | 60.5 ± 12 | 96.7 ± 3.6
CCOC(=O)C1=C[C@]2(CC)CCCN3CCc4c(n1c1ccccc41)[C@@H]32 [Vinpocetine] | 107 ± 21 | 108 | 94.4 ± 14 | 106 | 88.5 ± 11 | 112 | 110 ± 9 | 93.4 ± 7.8 | 125 ± 11
CCN(CC)CCOC(=O)c1ccc(N)cc1 [Procaine] | 99.4 ± 4.1 | 122 | 105 ± 23 | 87 | 96.765 ± 0.018 | 102 | 88.1 ± 3.5 | 97.3 ± 23 | 95.2 ± 24
COc1cc(C2c3cc4c(cc3C(OC3OC5COC(c6cccs6)OC5C(O)C3O)C3COC(=O)C23)OCO4)cc(OC)c1O (configuration not stated) [Teniposide] | 104 ± 2.6 | 112 | 105 ± 36 | 111 | 134 ± 40 | 118 | 111 ± 1.8 | 87.3 ± 23 | 96.6 ± 4.3
CC(OC1OCCN(Cc2nc(=O)n(P(=O)(O)O)[nH]2)C1c1ccc(F)cc1)c1cc(C(F)(F)F)cc(C(F)(F)F)c1.CNCC(O)C(O)C(O)C(O)CO.CNCC(O)C(O)C(O)C(O)CO (configuration not stated) [Fosaprepitant dimeglumine salt] | 67.4 ± 51 | 103 | 52.4 ± 27 | 85.1 | 76.2 ± 6.3 | 91.7 | 57.2 ± 7.3 | 79.7 ± 44 | 109 ± 2.4
COC(=O)NC(C(=O)NC(Cc1ccccc1)C(O)CN(Cc1ccc(-c2ccccn2)cc1)NC(=O)C(NC(=O)OC)C(C)(C)C)C(C)(C)C.O=S(=O)(O)O (configuration not stated) | 134 ± 8.2 | 135 | 74.8 ± 2.8 | 140 | 100 ± 5.6 | 138 | 113 ± 14 | 90 ± 6.2 | 148 ± 31
CN(C)CCC=C1c2ccccc2CCc2ccccc21.Cl [Amitriptyline HCl] | 103 ± 18 | 99.2 | 87.6 ± 6.1 | 83.2 | 105 ± 9.9 | 135 | 74.5 ± 4.4 | 100 ± 1.1 | 114 ± 2.5
Cc1ccc(NC(=O)C2(c3ccc4c(c3)OC(F)(F)O4)CC2)nc1-c1cccc(C(=O)O)c1 | 104 ± 31 | 89.5 | 78.15 ± 0.74 | 101 | 66 ± 2.5 | 103 | 86.82 ± 0.29 | 92.4 ± 28 | 157 ± 13
